High-throughput results from PubChem BioAssay.
NS1 function inh – inhibitors of influenza NS1 protein function; Potency, µM (highest dose often 46.1 µM), for the others: at the top dose activity, positive = more growth; actives 0.4% (n = 270,000); calls by dose curve; note: potency is the fitted concentration of half-maximal effect; actives are rising curves; nearly all actives have a fitted effect of over 50% in size
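Read-out: OD600 growth recovery of NS1-expressing budding yeast. Cells grown overnight at 30C in -URA glucose medium, washed, resuspended and diluted 1:100 in 2% galactose assay medium, pH 6.0. Same strain lacking NS1 served as positive control.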
Pf growth 48h – inhibits P. falciparum growth in the first generation, 48 h. actives 5.9% (n = 310,000). P. falciparum luciferase growth in erythrocytes, 48 h. Potency, µM (top dose mostly 28.7 µM), without a hit: at the highest dose activity change, negative = inhibition, most hits filed as inhibitors. AID 504832; note: potency is the fitted concentration of half-maximal effect; % is set by controls: 0 for no effect and ±100 for the full control effect
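Compounds are pin-transferred into medium, infected erythrocytes (2% hematocrit, 0.1% parasitemia final) are added, and plates sit one parasite generation at 37 C in 5% CO2. Detection reagent is then added and luminescence measured.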
Shiga toxin inh – blocks Shiga toxin action in Vero cells. actives 9.2% (n = 290,000). inhibition, % at 38.7 µM. AID 2315. Vero cells, Shiga toxin protein synthesis inhibition reporter; in the data active = inhibition mostly above about 28%, no sharp cut-off; inactive = mostly below about 43%; note: 0% is about no effect
SARS PLP yeast – inhibitors of SARS-CoV papain-like protease in yeast; S. cerevisiae expressing SARS-CoV PLpro, growth rescue; actives 0.19% (n = 330,000); Potency, µM (titrated, usually from 32.9 µM), for inactives: at the top dose activity, positive = growth rescue, actives largely listed as activators; calls by dose curve; note: potency is the fitted concentration of half-maximal effect; 0% is about no effect; nearly all actives have a fitted effect of over 55% in size
CHX counter – counter-screen hit for Shiga toxin inhibitors, cycloheximide | cell reporter, cycloheximide protein synthesis inhibition counterscreen | max response, % | actives 12% (n = 300,000) | AID 2314; in the data active = max response mostly above about 13%, no sharp cut-off; inactive = mostly below about 14%; note: read at 38.3 µM for the half of the compounds with a filed dose; 0% is about no effect
Pf growth 96h – P. falciparum growth inhibition at 96 hours; P. falciparum luciferase reporter growth, 96 h; Potency, µM (titrated, usually from 28.7 µM), for the others: at the top dose activity change, negative = inhibition, usual class: inhibitors; actives 6.9% (n = 320,000); AID 504834; note: potency is the fitted concentration of half-maximal effect; % is set by controls: 0 for no effect and ±100 for the full control effect
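P. falciparum expressing integrated firefly luciferase grown in erythrocytes (2% hematocrit, 0.05% parasitemia final) with compounds for 96 hours at 37 C, 5% CO2. Growth inhibition read as loss of luminescence after adding luciferase detection reagent.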
Active calls of the source: *; ? = inconclusive; / = not tested or not shown; + = active, no number; ! = not active in a repeat. Rows were chosen to be rich in hits. Some 21% of all compounds tested hit in one or more screens of this group. Unless noted, calls come from the whole dose curve; as a rule, active = well fitted inhibition curve with a large enough effect; inconclusive = small, poorly fitted or top-dose-only effect, or another doubt; inactive = no such curve, though single readings can be large or run the other way.

SMILES	NS1 function inh	Pf growth 48h	Shiga toxin inh	SARS PLP yeast	CHX counter	Pf growth 96h
CSc1cccc(NC(=O)COc2ccccc2C)c1	/	13.1%	47.5*	-1.1%	15.7*	29.6%
COc1ccc(CCC(=O)Nc2ncc(C)s2)cc1OC	-3.4%	?	-5.5	-0.9%	7.3	?
O=C(Nc1ccc2c(c1)C(=O)NC2=O)c1ccc(S(=O)(=O)N2CCCC2)cc1	3.2%	18.0%	-2.7	-0.9%	-2.4	9.4%
CCOc1ccc(NC(=NCc2ccc3c(c2)OCO3)SC2CC(=O)N(c3ccc(C(=O)O)cc3)C2=O)cc1 (stereo not drawn)	9.5%	?	-2.8	-4.1%	0.2	9.28µM*
CC(=O)Nc1cccc(C(=O)/C=C/c2ccc(F)cc2)c1	-43.6%	-9.9%	41.2	-3.7%	29.4*	?
NC(N)=NC(N)=Nc1ccc(O)cc1	2.1%	?	3.3	-1.4%	-2.7	-2.8%
O=C(COc1ccc(F)cc1Cl)Nc1cccc(S(=O)(=O)N2CCCC2)c1	/	?	/	-0.9%	/	?
CC1=C/C(=N\Nc2ccccc2[N+](=O)[O-])CC(C)(C)C1	-16.1%	?	20.3	0.2%	-3.0	-25.7%
CC(C)[C@H](NC(=O)N1CCn2c1nc1ccccc12)C(=O)N[C@@H](Cc1ccccc1)C(=O)O	-6.4%	-24.0%	1.1	?	-0.6	-10.5%
CC(=O)c1ccc(OCC(=O)Nc2ccc3c(c2)CCC3)cc1	/	-6.4%	18.3	-1.3%	19.7*	57.2%
COc1ccc(OC)c(CC(NC(C)=O)C(=O)NC2CCN(c3c(Cc4ccccc4)c(C)nc4ncnn34)CC2)c1 (stereo not drawn)	-6.2%	?	-9.2	22.0%	-1.4	?
N#CCCCn1c(-c2ccccc2)noc1=O	0.4%	6.6%	-6.8	-0.6%	-4.4	3.7µM*
COc1ccc(-c2cc(C(=O)Nc3cc(OC)cc(C(=O)Nc4cccc(C(F)(F)F)c4)c3)[nH]n2)cc1	4.8%	1.85µM*	16.0	-2.5%	2.1	1.31µM*
COc1ccc(-c2c(C#Cc3ccsc3)c3cc(-c4cccc5[nH]ccc45)ccc3n2C)cc1	/	1.31µM*	/	-8.3%	/	2.33µM*
Cc1ccccc1NC(=O)C1CCN(c2cc(-c3ccccc3)nc3ncnn23)CC1	-2.1%	7.38µM*	7.9	26.6%	-2.0	-18.8%
COc1cccc(-c2cc(C(=O)NCc3cccs3)no2)c1	6.4%	159.9%	104.2*	1.0%	60.6*	?
O=C(Cn1c(-c2ccccc2)noc1=O)NCc1ccccc1	-7.0%	?	-17.2	8.1%	11.1	0.6%
CS(=O)(=O)c1ccc(Oc2ccc(-c3nnco3)cc2)c([N+](=O)[O-])c1	-2.2%	13.2%	38.5	-0.6%	16.9	9.9%
CN1C(=O)NC(NC(=O)c2cccs2)(C(F)(F)F)C1=O (stereo not drawn)	-6.8%	13.6%	-14.0	0.1%	-1.2	306.2%
O=C(NCc1ccccc1)C1CCN(c2nc(-c3ccccc3)nc3c2CCC3)CC1	-58.0%	?	-5.9	-1.6%	11.4	18.9%
COC(=O)c1ccc2c(c1)c(I)c(-c1ccc(OC)cc1)n2C	/	/	+	/	37.1*	/
CC(C)n1c(O)c(N=NC(=O)Cc2csc(N3CCOCC3)n2)c2ccccc21	/	13.1µM*	19.0	-1.9%	-3.1	?
COc1ccc(-c2cc3cc(OC)c(OC)cc3c(C)n2)cc1C	3.1%	?	37.1	-4.1%	11.9	10.4µM*
Cc1ccc(OCC(=O)Nc2ccc3c(c2)CCC3)c([N+](=O)[O-])n1	/	36.7%	66.7*	0.2%	39.9*	-0.4%
Cn1c(Cc2cccs2)nnc1SCc1nc2ccccc2[nH]1	-4.9%	-21.2%	16.7	-9.3%	-0.9	8.8%
COC(=O)c1ccccc1NC(=O)c1nc(S(=O)(=O)Cc2ccccc2)ncc1Cl	4.3%	18.4%	-1.8	-7.2%	-9.8	?
Cc1ccc(S(=O)(=O)N2CCN(c3ncnc4scc(-c5ccccc5)c34)CC2)cc1	/	/	/	1.4%	/	/
Cc1cc(Cl)ccc1OCC(=O)Nc1ccc2oc(=O)ccc2c1	3.0%	-8.4%	0.2	0.0%	0.8	11.7µM*
COCCN(Cc1nc2ccccc2c(=O)[nH]1)C(=O)COc1ccccc1-c1ccccc1	/	?	/	3.7%	/	?
CN(CC(=O)O)Cc1c(O)c(Cl)cc(Cl)c1Cl	-2.8%	/	/	/	/	/
